Experimental data as given in the supplement of paper PMC13380429.

Test system: Vero E6 infected with SARS-CoV-2
Test: morphology score (similarity to uninfected cells); higher = more like uninfected cells
Conditions: 24 h

| SMILES | morphology score |
| --- | --- |
| O=C(O)c1cc(=O)c2c(OCC(O)COc3cccc4oc(C(=O)O)cc(=O)c34)cccc2o1 [cromoglicic-acid] (10 µM) | 0.204 |
| O=c1[nH]c([C@@H]2CCCN2)nc2c1oc1ccc(Cl)cc12 (0.833333 µM) | 0.106 |
| O=C(O)C(=O)O.[NH-][C@@H]1CCCC[C@H]1[NH-].[Pt+2] [oxaliplatin] (10 µM) | -0.0885 |
| O=c1cc(N2CCOCC2)oc2c(-c3cccc4c3sc3ccccc34)cccc12 (0.833333 µM) | 0.352 |
| Nc1ncccc1-c1nc2ccc(-c3ccccc3)nc2n1-c1ccc(C2(N)CCC2)cc1 (10 µM) | 0.702 |
| COc1c(O)cc2c(c1O)[C@@H]1O[C@H](CO)[C@@H](O)[C@H](O)[C@H]1OC2=O [bergenin] (10 µM) | 0.087 |
| CC[C@H](CC[C@@H](C)[C@H]1CC[C@H]2[C@@H]3CC=C4C[C@@H](O)CC[C@]4(C)[C@H]3CC[C@]12C)C(C)C [beta-Sitosterol] (10 µM) | 0.119 |
| Cc1cccc2c1CC[C@H](CN1CCC(c3c(Cl)cccc3Cl)CC1)C[C@@H]2O (0.833333 µM) | 0.134 |
| CC[C@@H](CO)NC(=O)[C@@H]1C=C2c3cccc4[nH]cc(c34)C[C@H]2N(C)C1 [methylergometrine] (10 µM) | 0.112 |
| C=C(CC)C(=O)c1ccc(OCC(=O)O)c(Cl)c1Cl [etacrynic-acid] (10 µM) | -0.0164 |
| COc1cc2c(c(OC)c1OC)-c1c(cc3c(c1OC)OCO3)C[C@H](C)[C@@](C)(O)C2 [schisandrol-B] (10 µM) | -0.0659 |
| OC(CCCN1CCN(c2ncc(F)cn2)CC1)c1ccc(F)cc1 (centres undefined) (10 µM) | 0.0906 |
| O=C(O)CCNc1cc(N2CCc3ccccc3CC2)nc(-c2ccccn2)n1 (10 µM) | 0.19 |
| CCOC(=O)Nc1ccc(NCc2ccc(F)cc2)cc1N [Retigabine] (10 µM) | 0.067 |
| COCCCN1CCC(NC(=O)c2cc(Cl)c(N)c3c2OCC3)CC1 [prucalopride] (10 µM) | 0.0302 |
| Cc1nn(C)c2c1C(c1ccc(C(F)(F)F)cc1)C(C#N)=C(N)O2 (centres undefined) (10 µM) | 0.0472 |
| CCOC(=O)c1ccc(NC2CCCCC2)c(N)c1 [ferrostatin-1] (10 µM) | 0.117 |
| O=C(O)c1ccc2[nH]cc(CCCCN3CC=C(c4ccccc4)CC3)c2c1 [carmoxirole] (10 µM) | 0.0618 |
| COC[C@H](NC(=O)c1cnc(C)s1)C(=O)N[C@@H](COC)C(=O)N[C@@H](Cc1ccccc1)C(=O)[C@@]1(C)CO1 [oprozomib] (0.833333 µM) | -0.312 |
| C/N=C(/NC#N)NCCSCc1csc(NC(=N)N)n1 [tiotidine] (10 µM) | 0.11 |

| SMILES | morphology score |
| --- | --- |
| N[C@H](CO)C(=O)O [D-serine] (10 µM) | 0.0301 |
| CCCCC1C(=O)N(c2ccccc2)N(c2ccccc2)C1=O [phenylbutazone] (10 µM) | 0.209 |
| CC(NCCc1ccc(O)cc1)C(O)c1ccc(O)cc1 (centres undefined) [ritodrine] (10 µM) | 0.154 |
| CN(Cc1ccc(C(C)(C)C)cc1)Cc1cccc2ccccc12 [butenafine] (10 µM) | 0.502 |
| OC(CCN1CCCCC1)(c1ccccc1)C1CC2C=CC1C2 (centres undefined) [biperiden] (10 µM) | 0.48 |
| CC(=O)OCC(=O)[C@@]1(O)CC[C@H]2[C@@H]3CCC4=CC(=O)C=C[C@]4(C)[C@@]3(Cl)[C@@H](Cl)C[C@@]21C [dichlorisone-acetate] (10 µM) | -0.00102 |
| C=C(NC(=O)C(=C)NC(=O)c1csc(C2=N[C@@H]3c4csc(n4)[C@H]4NC(=O)c5csc(n5)[C@H]([C@](C)(O)[C@@H](C)O)NC(=O)[C@H]5CSC(=N5)/C(=C/C)NC(=O)[C@H]([C@@H](C)O)NC(=O)c5csc(n5)[C@]3(CC2)NC(=O)[C@H](C)NC(=O)C(=C)NC(=O)[C@H](C)NC(=O)[C@H]([C@@H](C)CC)N[C@@H]2C=Cc3c([C@H](C)O)cc(nc3[C@H]2O)C(=O)O[C@@H]4C)n1)C(N)=O [thiostrepton] (10 µM) | 0.148 |
| CCCn1c(=O)c(C)cn2nc(N)nc12 (10 µM) | 0.276 |
| CCn1c(=O)c2c(nc(/C=C/c3ccc(OC)c(OC)c3)n2C)n(CC)c1=O [istradefylline] (10 µM) | 0.157 |
| Cc1c(N(C)C)c(=O)n(-c2ccccc2)n1C [amidopyrine] (10 µM) | -0.0419 |
| CCc1cc(C(C)=O)c(O)cc1OCCCCCC(C)(C)c1nn[nH]n1 (10 µM) | 0.0736 |
| Cc1ccccc1C(c1ccccc1C)N1C2CCC1CC(O)(c1ccccc1)C2 (centres undefined) (10 µM) | 0.307 |
| COc1ccc2cc(C(C)C(=O)Oc3ccc(C(N)=S)cc3)ccc2c1 (centres undefined) (10 µM) | 0.117 |
| CN1CCN(Cc2ccc(-c3cnc4[nH]cc(-c5ccc6[nH]ccc6c5)c4c3)cc2)CC1 (0.833333 µM) | 0.84 |
| CNC(=O)c1ccc(N2C(=S)N(c3cnc(C#N)c(C(F)(F)F)c3)C(=O)C23CCC3)cc1F [apalutamide] (10 µM) | 0.0169 |
| CSc1ccccc1OCC(O)CNC(C)C (centres undefined) [tiprenolol] (10 µM) | -0.224 |
| COc1ccc(/C=C/C(=O)O)cc1 [trans-4-methoxycinnamic-acid] (10 µM) | 0.07 |
| CC(=O)Oc1ccccc1C(=O)Oc1cccc(CO[N+](=O)[O-])c1 (10 µM) | 0.178 |
| O=[N+]([O-])c1cccc2cn[nH]c12 [7-nitroindazole] (10 µM) | 0.0542 |
